Among the data in PubChem BioAssay are composite z-score values, retold here.

Structures are written as SMILES.

Torsin-1A-interacting protein 2 (Homo sapiens), sequence (Q8NFQ8 whole entry, looked up): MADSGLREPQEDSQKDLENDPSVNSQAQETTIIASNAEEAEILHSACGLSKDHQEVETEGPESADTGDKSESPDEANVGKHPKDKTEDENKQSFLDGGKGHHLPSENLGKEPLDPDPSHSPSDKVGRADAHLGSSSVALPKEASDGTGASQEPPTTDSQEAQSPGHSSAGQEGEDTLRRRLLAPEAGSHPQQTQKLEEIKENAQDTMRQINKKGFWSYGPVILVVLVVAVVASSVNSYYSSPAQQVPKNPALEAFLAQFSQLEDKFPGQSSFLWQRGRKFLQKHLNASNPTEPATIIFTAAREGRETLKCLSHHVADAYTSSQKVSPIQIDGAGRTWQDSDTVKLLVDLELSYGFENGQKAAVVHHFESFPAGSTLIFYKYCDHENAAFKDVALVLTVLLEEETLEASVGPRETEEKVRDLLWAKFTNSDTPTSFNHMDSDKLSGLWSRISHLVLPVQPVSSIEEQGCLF

This assay addresses Torsin-1A-interacting protein 2 (Homo sapiens) (UniProt Q8NFQ8). The assay is described as follows: small molecules binding lysate-expressed LULL1 – cell lysate, human LULL1 lysate, 635/667 nm fluorescence, primary screen (AID 1092).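 Also: probe is lysate of COS7 cells overexpressing human LULL1; score merges per-feature 667 nm fluorescence with signal-to-noise.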 The following applies: small-molecule microarray, hLULL1 lysate binding, 635 nm fluorescence; higher = more signal.
`CC(C)CN1CCc2nc(-c3ccccc3)c3c(c2C1)CO[C@@H](C)C3` returned a composite z-score of 1.71.
To `COCC#Cc1ccc([C@@H]2N[C@H](C(=O)O)CC[C@H]2C)cc1` belongs 0.237.
`C[C@@H](c1ccccc1)N1C(=O)[C@H]2[C@H]3[C@H](O)[C@H](O)CC(=NOC[C@@H](O)COCc4ccco4)[C@H]3CC[C@H]2C1=O` yielded a composite z-score of -1.07.
Next, `CCOC(=O)[C@H](CC(C)C)NC(=O)CCC1CC(OC(=O)NCc2ccc3c(c2)OCO3)CC2(CCCC(COC(=O)NCCc3ccc(Cl)cc3)O2)O1` (stereo partly specified): 1.39.
The compound `C#CCCCON=C1C[C@@H](O)[C@@H](O)[C@@H]2[C@@H]3C(=O)N(C4CCCCC4)C(=O)[C@@H]3CC[C@@H]12` returned a composite z-score of 1.01.
To `CC(C)=CCCC(C)=CCON=C1C[C@@H](O)[C@@H](O)[C@@H]2[C@@H]3C(=O)N(c4cccc(Oc5ccccc5)c4)C(=O)[C@@H]3CC[C@H]12` belongs 1.12.
Next, `COc1ccc(O[C@H]2C=C[C@@H](C#Cc3ccccc3)O[C@@H]2CO)cc1`: 1.88; `CCCNC(=O)OC[C@H]1O[C@H](CCON=C[C@@H](NS(=O)(=O)c2ccc(C)cc2)[C@H](C)C=CCC(=O)OC)C=C[C@@H]1Oc1ccc(OC)cc1`: -0.0006; `COC(=O)[C@H](C)NC(=O)CCC1CC(OC(=O)NCc2cccc3ccccc23)CC2(CCCC(COC(=O)NCCCN3CCCC3=O)O2)O1` (stereo partly specified): 1.89.
To `COC(=O)[C@H](C)NC(=O)CCC1CC(OC(=O)NCCc2ccc(F)cc2)CC2(CCCC(COC(=O)NCC3CCCCC3)O2)O1` (stereo partly specified) belongs 2.16.
In turn, `COC(=O)[C@H](C)NC(=O)CCC1CC(OC(=O)NCc2ccc3c(c2)OCO3)CC2(CCCC(COC(=O)NCCc3ccc(Cl)cc3)O2)O1` (stereo partly specified) registered a composite z-score of 0.945.
To `COc1ccc(COC(=O)NN=C2C[C@@H](O)[C@@H](O)[C@@H]3[C@@H]4C(=O)N([C@@H](C)c5ccccc5)C(=O)[C@@H]4CC[C@@H]23)cc1` belongs -0.0022; to `COc1ccc(O[C@H]2C=C[C@@H](c3ccccc3)O[C@@H]2COC(=O)CCC(C)=NOC[C@@H](O)COCc2ccco2)cc1`, -1.82; to `CCN1C(=O)[C@H]2[C@H]3[C@H](O)[C@H](O)CC(=NOCC(C)C)[C@H]3CC[C@H]2C1=O`, -0.153.
Regarding `CC(=O)OC[C@H]1O[C@H](C#CCC2CCCCC2)C=C[C@@H]1OC(C)=O`, the composite z-score is 1.17.
To `CCN1C(=O)[C@H]2[C@H]3[C@H](O)[C@H](O)CC(=NOC[C@@H](O)[C@H]4O[C@@H]5OC(C)(C)O[C@@H]5[C@H]4O)[C@@H]3CC[C@H]2C1=O` belongs -0.0973; to `C[C@@H]1CC[C@@H](C(=O)O)N[C@H]1c1cccc(N2CCOCC2)c1`, 0.879.
Next, `CCOC(=O)NN=C1C[C@@H](O)[C@@H](O)[C@@H]2[C@@H]3C(=O)N(c4ccc(F)cc4F)C(=O)[C@@H]3CC[C@H]12`: -0.35; `CCC1=NOC(CCC2CC(OC(=O)NCc3cccc4c3OCO4)CC3(CCCC(COC(=O)NCCc4ccc(Cl)cc4)O3)O2)C1` (stereo unspecified): 1.59; `CCOC(=O)CCN1C(=O)[C@H]2[C@H]3[C@H](O)[C@H](O)CC(=NO[C@@H]4O[C@H](CO)[C@@H](O)[C@H](O)[C@H]4O)[C@@H]3CC[C@H]2C1=O`: 0.7.
The compound `CCOC(=O)[C@H](CC(C)C)NC(=O)CCC1CC(OC(=O)NCc2ccc3c(c2)OCO3)CC2(CCCC(COC(=O)NCc3ccccc3)O2)O1` (stereo partly specified) displayed a composite z-score of 1.83.
Consider `CC(C)C(=O)N[C@H]1CCCN1C(=O)C=Cc1ccccc1`, for which the composite z-score worked out at 0.0445.
Turning to `COC(=O)[C@H](C)NC(=O)CCC1CC(OC(=O)NCc2cccc3ccccc23)CC2(CCCC(COC(=O)NCc3ccccc3)O2)O1` (stereo partly specified), the composite z-score amounted to 1.97.
Turning to `CCOC(=O)[C@H](CC(C)C)NC(=O)CCC1CC(OC(=O)NCCc2ccc(F)cc2)CC2(CCCC(COC(=O)NCc3cccc4ccccc34)O2)O1` (stereo partly specified), the composite z-score came out at 2.16.
Next, `COC(=O)CC=C[C@@H](C)[C@@H](C=NOC(C)CN1CCCCc2nc(C)c(C)cc21)OC` (stereo partly specified): 1.24; `CCN1C(=O)[C@H]2[C@H]3[C@H](O)[C@H](O)CC(=NOC[C@@H](O)COCc4ccco4)[C@H]3CC[C@H]2C1=O`: 0.327.
The compound `COCCNC(=O)OCC1CCCC2(CC(OC(=O)NCc3cccc4ccccc34)CC(CCC(=O)N[C@@H](C)C(=O)OC)O2)O1` (stereo partly specified) showed a composite z-score of 1.29.
On to `CC(=O)OC[C@H]1O[C@@H](ON=C(C)CCN2CCCCc3nc(C)c(C)cc32)[C@H](OC(C)=O)[C@@H](OC(C)=O)[C@@H]1OC(C)=O`, for which the composite z-score is 1.07.
Take `O=C1C=C[C@@H](O)[C@@H]2[C@@H]3C(=O)N(c4cccc(Oc5ccccc5)c4)C(=O)[C@@H]3CC[C@@H]12`: the composite z-score worked out at 0.36.
As for `CCOC(=O)[C@H](CC(C)C)NC(=O)CCC1CC(OC(=O)NCCc2ccc(F)cc2)CC2(CCCC(COC(=O)NCCOC)O2)O1` (stereo partly specified), the composite z-score came to 1.7.
Take `CCN1C(=O)[C@H]2[C@H]3[C@H](O)[C@H](O)CC(=NOC(C)CN4CCCc5nc(C)c(C)cc54)[C@@H]3CC[C@H]2C1=O` (stereo partly specified): the composite z-score was found to be 0.404.
Consider `CC(C)=CCCC(C)=CCON=C1[C@H]2CCn3c(=O)n(-c4ccccc4)c(=O)n3[C@H]2[C@H](O)[C@@H]2O[C@H]12`, for which the composite z-score was 2.36.
To `O=C1C=C[C@@H](O)[C@@H]2[C@@H]3C(=O)N(Cc4ccccc4)C(=O)[C@@H]3CC[C@@H]12` belongs 0.0218; to `CCCCOC(OCCCC)C(O)CSc1ccc2ccccc2c1` (stereo unspecified), 0.556.
To `CC[C@@H](c1ccccc1)n1c(=O)n2n(c1=O)[C@H]1[C@H](O)[C@@H]3O[C@@H]3C(=NOCc3ccccc3)[C@H]1CC2` belongs 0.786; to `CC(CCN1CCCc2nc(C)c(C)cc21)=NOC[C@@H](C)[C@H](OCc1ccccc1)C(C)C`, 1.4.
